From PubChem BioAssay (Tox21)
Inconclusive results are not listed. Activity calls are given as the source filed them. Unless noted, the call rests on the fitted dose curve; in most records, active means well fitted curve in the direction sought with a large enough effect in the repeat runs; inconclusive means weak or mixed curves; inactive means no such curve, though single readings can be large; an effect the other way counts as inactive or inconclusive.

Key:
[1] = qHTS assay to identify small molecule agonists of the RXR signaling pathway - cell viability counter screen (AID 1159529);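 further: HEK 293T cells carrying an RXR-alpha UAS beta-lactamase reporter; series mostly up to about 77 µM; nearly all actives have a fitted effect of over 50% in size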
Outline: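 RXR-alpha-UAS-bla HEK 293T cells in medium with 2% charcoal-stripped FBS were preincubated 5 hr, then exposed to compounds for 16 hr at 37 C. Viability was read as CellTiter-Glo luminescence after 30 min at room temperature.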

[2] = qHTS assay to identify small molecule antagonists of the retinoid acid receptor (RAR) signaling pathway - cell viability counter screen (AID 1159551); further: nearly all actives have a fitted effect of over 35% in size
Outline: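 Cells (C3RL4) are plated, incubated overnight, dosed with compound in DMSO, then given retinol at 1 uM final. After 6 h at 37 C, CellTiter-Glo is added and luminescence read following 30 min at room temperature.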

[3] = qHTS assay to identify small molecule antagonists of the retinoic acid receptor (RAR) signaling pathway (AID 1159552; further: nearly all actives have a fitted effect of over 50% in size)
Outline: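 RARE-luc C3RL4 cells; cpds + 1 uM (final) retinol, 6 hr, 37 C/5% CO2; luciferase reagent, 30 min RT, luminescence readout. Inhibitors of retinol-driven signal scored.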

[4] = qHTS assay to identify small molecule agonists of the retinoic acid receptor (RAR) signaling pathway (AID 1159553)
Outline: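 Seed C3RL4 reporter cells at 1,000 per well and incubate overnight at 37 C. Add compounds in DMSO, incubate 6 hr. Add luciferase reagent, wait 30 min at room temperature, read luminescence.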

[5] = qHTS assay to identify small molecule antagonists of the estrogen related receptor (ERR) signaling pathway from Tox21 library - cell viability counter screen (AID 1224834); further: nearly all actives have a fitted effect of over 30% in size
Outline: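 ERR cells, 2,000/well; 6 h settle at 37 C/5% CO2; pin-tool compound transfer in DMSO; 17.5 h at 37 C; CellTiter-Fluor, 30 min; fluorescence intensity.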

[6] = target: Luciferin 4-monooxygenase (Photinus pyralis) (UniProt P08659); assay: qHTS assay to identify small molecule inhibitors of firefly luciferase (AID 1224835); further: series mostly up to about 120 µM; nearly all actives have a fitted effect of over 25% in size
Outline: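 Biochemical qHTS: compounds run as interplate titrations against purified firefly enzyme, with D-luciferin and ATP each at its KM concentration. Light output recorded by CCD imaging.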

[7] = target: Nuclear receptor subfamily 1 group I member 3 (Homo sapiens) (UniProt Q14994); assay: qHTS assay to identify small molecule antagonists of the constitutive androstane receptor (CAR) signaling pathway (AID 1224838); further: nearly all actives have a fitted effect of over 40% in size
Outline: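 Antagonist mode used CITCO at a final 50 nM to activate CAR in human hepatoma HepG2 cells carrying stable hCAR and a 2.2 kb CYP2B6 promoter-luciferase construct. Compounds were tested at 15 concentrations over 24 h, with luminescence as the end point.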

[8] = target: Nuclear receptor subfamily 1 group I member 3 (Homo sapiens) (UniProt Q14994); assay: qHTS assay to identify small molecule agonists of the constitutive androstane receptor (CAR) signaling pathway (AID 1224839); further: series mostly up to about 92 µM; nearly all actives have a fitted effect of over 15% in size
Outline: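 HepG2 cells stably expressing hCAR and a CYP2B6-2.2kb luciferase reporter were treated with compounds at 15 concentrations plus 0.75 uM PK11195 (final) for 24 h at 37 C; luminescence was read after ONE-Glo addition.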

[9] = qHTS assay to identify small molecule antagonists of the estrogen related receptor signaling pathway with the pleiotropic PPARgamma coactivator (PGC) from Tox21 10K library - cell viability counter screen (AID 1224840; active means well fitted cell-killing curve with a large enough effect in the repeat runs, not every such curve was filed as active; further: nearly all actives have a fitted effect of over 40% in size)
Outline: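 Multiplexed viability counter screen in the PGC/ERR cell line: cells treated with DMSO-dissolved compounds for 17.5 hours at 37 C, then viability measured as CellTiter-Fluor fluorescence.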

[10] = target: Thyrotropin receptor (Homo sapiens) (UniProt P16473); assay: qHTS assay to identify small molecule agonists of the thyroid stimulating hormone receptor (TSHR) signaling pathway (AID 1224843; calls by dose curve; further: nearly all actives have a fitted effect of over 45% in size; further: potency means the concentration at half of the fitted maximal effect)
Outline: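 HEK293/TSHR, 800 cells/well; cpd 30 min RT; add cAMP-d2 + anti-cAMP-cryptate, 1 h RT; fluorescence read on plate reader. 15-pt titration, n=3.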

[11] = qHTS assay to identify small molecule agonists of the hypoxia (HIF-1) signaling pathway - cell viability counter screen (AID 1224844; calls by dose curve; further: nearly all actives have a fitted effect of over 50% in size)
Outline: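 Cytotoxicity was measured in parallel with the HRE-driven beta-lactamase readout: after 17 hrs of compound exposure at 37C, HRE-bla ME-180 cells received CellTiter-Glo and luminescence was recorded 30 min later.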

[12] = qHTS assay to identify small molecule agonists of the constitutive androstane receptor (CAR) signaling pathway - cell viability counter screen (AID 1224836); further: series mostly up to about 92 µM; nearly all actives have a fitted effect of over 45% in size
Outline: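 HepG2 cells stably carrying hCAR and a CYP2B6-2.2kb reporter were plated 4 h, then given compounds at 15 concentrations plus PK11195 (final 0.75 uM). After 23 h at 37 C, viability was read by CellTiter-Fluor fluorescence.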

[13] = qHTS assay to identify small molecule antagonists of the constitutive androstane receptor (CAR) signaling pathway - cell viability counter screen (AID 1224837); further: series mostly up to about 92 µM; nearly all actives have a fitted effect of over 45% in size
Outline: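 Viability was measured with CellTiter-Fluor in a HepG2 line carrying stably transfected hCAR and a CYP2B6-2.2kb construct. Cells were exposed for 23 hr at 37 C to 15 compound concentrations with 50 nM CITCO as agonist.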

[14] = qHTS assay to identify small molecule antagonists of the estrogen related receptor signaling pathway with the pleiotropic PPARgamma coactivator (PGC) from Tox21 10K library (AID 1224841; call rule not given here; further: series mostly up to about 92 µM; actives are mostly falling curves and most rising ones were filed inactive; nearly all actives have a fitted effect of over 50% in size)
Outline: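 Steps: plate 2,000 PGC/ERR cells per well; incubate 6 h at 37 C with 5% CO2; transfer compounds from DMSO stocks by pin tool; incubate 18 h at 37 C; add One-Glo; measure luminescence 30 min later.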

[15] = qHTS assay to identify small molecule agonists of the estrogen related receptor signaling pathway with the pleiotropic PPARgamma coactivator (PGC) from Tox21 10K library (AID 1224842); further: nearly all actives have a fitted effect of over 15% in size
Outline: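 PGC/ERR reporter cell line, 2,000 cells per well, incubated 6 h at 37 C before 23 nL compound in DMSO was added. After 18 h at 37 C, One-Glo luminescence read following 30 min at room temperature.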
On the % scale 0 is the no-effect control and ±100 the full control effect.

Sequence of Thyrotropin receptor (Homo sapiens) (P16473 whole entry, looked up): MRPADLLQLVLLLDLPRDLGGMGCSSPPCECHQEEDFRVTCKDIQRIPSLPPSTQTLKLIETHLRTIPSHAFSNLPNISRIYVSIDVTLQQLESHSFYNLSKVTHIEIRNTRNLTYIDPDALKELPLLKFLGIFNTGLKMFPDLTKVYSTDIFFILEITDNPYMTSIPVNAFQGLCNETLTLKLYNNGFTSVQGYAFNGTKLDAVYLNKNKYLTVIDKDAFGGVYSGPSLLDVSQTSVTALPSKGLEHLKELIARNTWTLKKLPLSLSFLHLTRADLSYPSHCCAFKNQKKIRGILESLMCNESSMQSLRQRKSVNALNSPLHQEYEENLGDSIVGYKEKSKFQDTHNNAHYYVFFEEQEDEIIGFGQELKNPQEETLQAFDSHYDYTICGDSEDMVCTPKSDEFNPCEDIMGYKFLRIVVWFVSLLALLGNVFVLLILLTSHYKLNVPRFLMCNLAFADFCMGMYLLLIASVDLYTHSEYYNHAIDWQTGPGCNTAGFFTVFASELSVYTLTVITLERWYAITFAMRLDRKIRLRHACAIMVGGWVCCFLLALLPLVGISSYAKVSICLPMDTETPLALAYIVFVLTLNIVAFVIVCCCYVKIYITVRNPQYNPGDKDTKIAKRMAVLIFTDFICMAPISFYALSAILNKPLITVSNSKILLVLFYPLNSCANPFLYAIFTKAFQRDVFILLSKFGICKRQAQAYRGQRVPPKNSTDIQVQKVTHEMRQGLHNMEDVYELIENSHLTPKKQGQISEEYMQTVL
Sequence of Nuclear receptor subfamily 1 group I member 3 (Homo sapiens) (Q14994 whole entry, looked up): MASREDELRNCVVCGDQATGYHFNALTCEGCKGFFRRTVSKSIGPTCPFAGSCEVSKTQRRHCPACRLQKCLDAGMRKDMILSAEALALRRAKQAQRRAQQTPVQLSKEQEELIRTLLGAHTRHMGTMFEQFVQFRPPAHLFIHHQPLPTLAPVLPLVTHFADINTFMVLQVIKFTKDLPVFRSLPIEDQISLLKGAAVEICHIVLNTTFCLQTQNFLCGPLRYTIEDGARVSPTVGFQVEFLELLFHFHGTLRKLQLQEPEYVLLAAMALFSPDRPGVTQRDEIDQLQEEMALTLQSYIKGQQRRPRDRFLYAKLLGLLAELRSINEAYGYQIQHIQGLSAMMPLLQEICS
Sequence of Luciferin 4-monooxygenase (Photinus pyralis) (P08659 whole entry, looked up): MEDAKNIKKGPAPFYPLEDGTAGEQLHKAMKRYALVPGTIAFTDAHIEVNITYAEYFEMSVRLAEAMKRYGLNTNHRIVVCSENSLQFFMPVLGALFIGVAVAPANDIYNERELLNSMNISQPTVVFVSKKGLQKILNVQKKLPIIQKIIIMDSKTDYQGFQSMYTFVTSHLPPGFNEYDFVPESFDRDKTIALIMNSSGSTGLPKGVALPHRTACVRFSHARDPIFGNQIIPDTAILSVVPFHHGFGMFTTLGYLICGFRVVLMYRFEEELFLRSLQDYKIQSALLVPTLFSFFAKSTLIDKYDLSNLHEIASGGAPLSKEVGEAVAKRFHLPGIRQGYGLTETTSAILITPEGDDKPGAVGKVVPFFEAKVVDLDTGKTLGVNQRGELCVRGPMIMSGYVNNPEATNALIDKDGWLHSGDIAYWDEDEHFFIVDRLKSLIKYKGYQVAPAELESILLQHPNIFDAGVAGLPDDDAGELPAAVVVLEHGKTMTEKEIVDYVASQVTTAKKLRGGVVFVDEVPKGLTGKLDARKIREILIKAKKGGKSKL

CC(C)NCC(O)c1ccc([N+](=O)[O-])cc1 (stereo not given)
inactive: Potency [1] | Potency [2] | Potency [3] | Potency [4] | Potency [5] | Potency [6] | Potency [7] | Potency [8] | Potency [9] | Potency [10] | Potency [11]

Brc1c(Br)c(Br)c(Br)c(Br)c1Br
inactive: activity change, negative = cytotoxicity [1] 7.53% [at 6.97 µM] | activity change, negative = cytotoxicity [2] -4.22% [at 8.39 µM] | activity, negative = inhibition [3] -18.1% [at 8.39 µM] | activation [4] -2.33% [at 8.36 µM] | viability change, negative = cytotoxic [5] 3.18% [at 8.39 µM] | activity change, negative = inhibition [6] -3.44% [at 10.5 µM] | viability change, negative = cytotoxic [12] 3.28% [at 8.39 µM] | activity, negative = inhibition [7] -5.81% [at 8.39 µM] | viability change, negative = cytotoxic [9] -4.4% [at 8.39 µM] | activation [10] 1.42% [at 8.39 µM] | activity change, negative = cytotoxicity [11] -35.3% [at 6.97 µM]

C#CC(C)(C)O
inactive: Potency [1] | Potency [2] | Potency [3] | Potency [4] | Potency [5] | Potency [6] | Potency [13] | Potency [7] | Potency [8] | Potency [14] | Potency [15] | Potency [11]

CC(C)(C)NC[C@H](O)c1ccc(O)cc1Cl
active: Potency [10] 8.4 nM
inactive: Potency [1] | Potency [2] | Potency [3] | Potency [4] | Potency [5] | Potency [6] | Potency [12] | Potency [9] | Potency [14] | Potency [15] | Potency [11]

C=C(Cl)CCl
inactive: Potency [1] | Potency [2] | Potency [3] | Potency [4] | Potency [5] | Potency [6] | Potency [13] | Potency [9] | Potency [10] | Potency [11]

C=CC(=O)OCCN(C)C
inactive: Potency [1] | Potency [2] | Potency [3] | Potency [4] | Potency [5] | Potency [6] | Potency [13] | Potency [9] | Potency [14] | Potency [15] | Potency [11]

COC(=O)[C@@H](N)CCCN/C(N)=N/[N+](=O)[O-]
inactive: Potency [1] | Potency [2] | Potency [3] | Potency [4] | Potency [5] | Potency [6] | Potency [12] | Potency [9] | Potency [10] | Potency [11]

CNC(=O)O/N=C(/CSC)C(C)(C)C
inactive: Potency [1] | Potency [2] | Potency [3] | Potency [4] | Potency [5] | Potency [6] | Potency [12] | Potency [7] | Potency [9] | Potency [10] | Potency [11]

CCCCCCCCBr
inactive: Potency [1] | Potency [2] | Potency [3] | Potency [4] | Potency [5] | Potency [6] | Potency [13] | Potency [7] | Potency [8] | Potency [9] | Potency [10] | Potency [11]

O=C(NC(=O)c1c(F)cccc1F)Nc1cc(Cl)c(F)c(Cl)c1F
inactive: Potency [1] | Potency [2] | Potency [3] | Potency [4] | Potency [5] | Potency [6] | Potency [12] | Potency [7] | Potency [9] | Potency [10] | Potency [11]

CC1N=C(N)OC1c1ccccc1 (stereo not given)
inactive: Potency [1] | Potency [2] | Potency [3] | Potency [4] | Potency [5] | Potency [6] | Potency [13] | Potency [7] | Potency [9] | Potency [10] | Potency [11]

C=C1C[C@@H]2[C@H](CC[C@]3(C)C(=O)CC[C@@H]23)[C@@]2(C)C=CC(=O)C=C12
inactive: Potency [1] | Potency [2] | Potency [3] | Potency [4] | Potency [5] | Potency [6] | Potency [13] | Potency [7] | Potency [9] | Potency [14] | Potency [15] | Potency [10] | Potency [11]
